# According to ChEMBL document CHEMBL4513216, “Probing the Open Global Health Chemical Diversity Library for Multistage-Active Starting Points for Next-Generation Antimalarials” (ACS Infect Dis, 2020):
# The campaign covered roughly 65,000 compounds. About 2,100 (3.2%) showed an effect of 50% or more. The median lay at about -52%. Shown is part of a subset that was picked to be rich in strong results.
# Test system: Plasmodium falciparum
# Test: Screen against P. falciparum Asexual Blood Stage (ABS), at 5uM
# Format: functional, Dd2
# Conditions: tested at 5 uM
row,SMILES,INHIBITION [%]
1,COc1cccc(CNCC2CCN(CC(C)O)CC2)c1OC (stereo unspecified),-2.28
2,CO[C@@H]1CCN(Cc2ccc(C)o2)[C@H]1Cc1ccccc1,-45.5
3,CC(C)c1cnc(CN(C)C2CCN(CCc3cnn(C)c3)C2)o1 (stereo unspecified),-112
4,COc1cccc(N2CCN(CCC(=O)NC3CCCCC3)CC2)c1,-28.7
5,CN(C)Cc1cn(CC2CCCN(c3nccc4occc34)C2)nn1 (stereo unspecified),60.5
6,CC(C)CCN1CCc2nc(N3CCOCC3)nc(NC(C)C)c2C1,8.26
7,N#Cc1cccc(CN2C(=O)c3ccccc3CS2(=O)=O)c1,-37.5
8,CN(Cc1cccnc1)c1nc(-c2ccccn2)nc2c1CCNCC2,55.3
9,CC(C)CC(=O)Nc1cccc(CNCc2cccs2)c1,-70.1
10,Cc1cc(CNc2cccc(Cl)c2C)no1,54.3
11,c1cc(-c2nc(C3CCN(Cc4ccsc4)CC3)no2)ccn1,-4.11
12,c1ccc2c(c1)N(CC1CCOC1)CC21CCN(c2cnccn2)CC1 (stereo unspecified),69.9
13,Cc1ncc2c(n1)CN(Cc1nnc(Cc3ccccc3)o1)CC2,-25
14,COc1cccc(CN2CCCCCC2c2cccc(C)c2)c1O (stereo unspecified),57.5
15,Cc1ccc(OCC(O)CN2CCc3c(ncn3C3CC3)C2)cc1 (stereo unspecified),-28.3
16,CC(=O)N(Cc1ncc(C(C)C)o1)C1CCN(CCn2cccn2)C1 (stereo unspecified),-150
17,CCCc1ccc(S(=O)(=O)Nc2ccc(=O)n(C)c2)cc1,-53.7
18,CCN1CCN(c2ccc(F)cc2C(C)NCc2nc(C)no2)CC1 (stereo unspecified),7.98
19,NC(=O)CN1CCC(OCc2ccc(Cl)c(Cl)c2)CC1,32.6
20,Cc1cccc(C(=O)Nc2cccc3c2CCCC3)n1,-253
21,Fc1ccc(C2(NCc3ccccc3)CCOCC2)cc1,64.2
22,COC(=O)[C@@H]1CCCN1C(=O)c1cn(C/C=C/c2ccccc2)nn1,-29.2
23,COCCN1CCO[C@H]2CN(C(=O)c3cccs3)C[C@H]21,-92.4
24,CC(C)C[C@H](N)C(=O)N1CCSc2ccccc2C1,48
25,Cc1nc2sccn2c1CNC1(c2ccccc2F)CCCC1,-5.97
26,Cn1ccnc1CN1CCC(F)(F)C2(CCN(c3cccnc3)C2)C1 (stereo unspecified),60.4

row,SMILES,INHIBITION [%]
1,Oc1coc2cc(OC[C@@H]3CCCN4CCCC[C@H]34)ccc12,-8.29
2,Cc1nn(C)c(C)c1-c1cc(-c2cc(CC(=O)O)cs2)nc(N)c1C#N,-66.5
3,O=C(CCCc1cccs1)N1CCC(N2CCNC2=O)CC1,-185
4,CN(C)C(=O)c1cn2cc(-c3cccc(Cl)c3)n(CC3CC3)c(=O)c2n1,-21.6
5,c1ccc2c(c1)CCN(c1ncnc3sc4c(c13)CCNC4)C2,-28.5
6,O=C(CN1C=Nc2ccccc2S1(=O)=O)NCCCc1ccccc1,-115
7,Cn1cnnc1C1CCCN(C(=O)NCCCn2cccn2)C1 (stereo unspecified),-205
8,Cc1cc(C)c(CNC(=O)N2CCCC2c2cc(C)on2)c(=O)[nH]1 (stereo unspecified),-65.3
9,O=C(c1cnco1)N1CCC(Cc2ccc3ncccc3c2)CC1,67.4
10,O=C(C1CCS(=O)(=O)CC1)N1C[C@@H]2CC[C@H]1CN(Cc1ccccc1)C2,-51.3
11,CS(=O)(=O)NCc1nnc2n1CCN(Cc1ccncc1)C2,-3.62
12,CCOc1c(Cl)cccc1NCc1cc(C)on1,-51.8
13,COCCN(Cc1cnn(C)c1)C(=O)C1CCCN(C2CCOCC2)C1 (stereo unspecified),-15.9
14,Cc1cccc(CN2CCc3nnc(Cn4cccc4)n3CC2)n1,57.5
15,CN(C)C(=O)CN1C(=O)CCC12CCN(Cc1cccs1)CC2,-98
16,CC(C)(CO)NCc1nn(Cc2ccccc2)nc1-c1ccccc1,14.1
17,NC(=O)c1c(-c2ccc(Cl)cc2Cl)csc1NC(=O)CCCC(=O)O,-162
18,CCN(CC1CN(Cc2ccn(C(C)C)n2)CCO1)c1cccnn1 (stereo unspecified),-94
19,O=C(Cn1ccc(-c2ccccc2)n1)N1CCN(C(=O)C2CC2)CC1,-54.1
20,O=C(NCc1cncc2c1CCN(C1CCOCC1)C2)c1ccco1,-81.7
21,c1ccc(CC2(CNCc3ncc[nH]3)CCC2)cc1,45.2
22,CCN(CC)C(CNS(=O)(=O)NCc1ccccc1)c1ccco1 (stereo unspecified),67
23,c1ccc(Oc2ccc(OC34CCCN(CC3)C4)cc2)cc1 (stereo unspecified),40.7
24,Cc1cc(C)cc(CNc2ccc(C(=O)NC(C)CO)cc2)c1 (stereo unspecified),-96.7
25,CCn1cncc1CNC(=O)c1ccc(C2CCCN2C(=O)COC)s1 (stereo unspecified),-32.8
